Assay outcomes from PubChem.
Sampled rows, rich in hits. Any-hit rate of the full collection: about 4.2%.
esBAF inh – inhibitors of esBAF chromatin remodeling in mouse ES cells. Bmi1-luciferase knock-in reporter, 24 h; 100% = twice the neutral-well signal. reporter increase, % at 12.5 µM. hit rate 2% among 350,000; in the data active means activation above about 40%; inconclusive means no clear call, values can overlap the other calls;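 further: 0% = median of the plate's neutral control wells and 100% = double that signal; a rise in the Bmi1 reporter signal indicates esBAF inhibition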
ssDAF-12 act – activators of S. stercoralis DAF-12 nuclear receptor. HEK293 ssDAF-12/GRIP1 lit1-tk-luc reporter, luminescence; % of 3 µM dafachronic acid response. hit rate 1% among 370,000. activation, % at 6.8 µM;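 active means activation above the mean over all tested compounds plus 3 SD, cut at about 0.9% in these data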;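 further: 0% = DMSO-only wells and 100% = 3 µM delta7-dafachronic acid wells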
hgDAF-12 ag – agonists of H. glycines DAF-12 nuclear receptor; HEK293 GAL4-hgDAF12 UAS-luciferase reporter, agonist luminescence; normalized to butyrate control; activation, % at 6.8 µM; hit rate 1.8% among 370,000; AID 687014;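 active means activation above a cutoff set at the mean of all screened compounds plus 3 SD, cut at about 10% in these data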;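 further: 0% = DMSO wells and 100% = sodium butyrate wells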
DAX1 inh – inhibitors of DAX1 repression of SF-1 activated StAR promoter; HEK293T StAR-luciferase reporter, SF-1/DAX-1 repression relief; hit rate 1.1% among 370,000; inhibition, % at 6.8 µM;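 active means inhibition above the mean over all tested compounds plus 3 SD, cut at about 3.6% in these data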;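 further: 0% = DAX-1 cells with DMSO and 100% = cells lacking DAX-1 with DMSO; higher inhibition means more luminescence from relief of DAX-1 repression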
hcDAF-12 act – activates DAF-12 receptor from parasite H. contortus; HEK293 hcDAF-12 lit1-tk-luc reporter, luminescence; 0% DMSO, 100% Δ7-dafachronic acid; activation, % at 6.8 µM; hit rate 1.4% among 370,000; AID 652067;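 active means activation above the mean of all tested compounds plus 3 SD, cut at about 5.5% in these data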;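 further: 100% = response to 3 µM Δ7-dafachronic acid high control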
Wnt bcat act – activators of Wnt/beta-catenin signaling | AID 743398 | hit rate 1.2% among 300,000 | Wnt/beta-catenin reporter cell assay, activator, plate reader | activation, % at 9.35 µM; in the data active means activation above about 30%, passing the limit was not always enough; inconclusive means no clear call, values can overlap the other calls;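 further: 0% = neutral control wells and 100% = positive control wells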
DAX1 inh confirm – NR0B1 (human) inhibition, confirmation; shares compounds with DAX1 inh; HEK293T StAR-promoter luciferase reporter, SF-1/DAX-1 repression; inhibition, % at 6.8 µM; hit rate 87% among 2,400; AID 652134;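 active means inhibition above the average of every tested compound plus 3 SD, cut at about 3.8% in these data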;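 further: 0% = DAX-1 cells with DMSO and 100% = no DAX-1 control cells with DMSO; active compounds raise luminescence by relieving repression of the StAR reporter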
Target sequence (P51843 whole entry, looked up): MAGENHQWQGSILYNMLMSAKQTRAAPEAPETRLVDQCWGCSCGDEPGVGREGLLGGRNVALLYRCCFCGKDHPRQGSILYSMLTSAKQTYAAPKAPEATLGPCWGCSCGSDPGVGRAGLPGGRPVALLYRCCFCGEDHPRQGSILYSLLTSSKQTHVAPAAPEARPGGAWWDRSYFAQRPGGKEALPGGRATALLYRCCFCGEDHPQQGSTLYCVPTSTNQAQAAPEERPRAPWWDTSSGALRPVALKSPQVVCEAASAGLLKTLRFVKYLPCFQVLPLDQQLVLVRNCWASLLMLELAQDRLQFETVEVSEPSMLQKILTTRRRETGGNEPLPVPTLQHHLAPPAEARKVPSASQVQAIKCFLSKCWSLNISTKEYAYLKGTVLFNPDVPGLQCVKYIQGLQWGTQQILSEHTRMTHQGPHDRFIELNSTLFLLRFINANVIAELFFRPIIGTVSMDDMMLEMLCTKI
SF1 AF2mut Luc – nonselective inhibitor or artifact in SF-1 mutant DAX1 counter-screen; shares compounds with DAX1 inh; HEK293 StAR-luciferase, SF-1 AF2 mutant, luminescence; inhibition, % at 6.8 µM; hit rate 78% among 2,400; AID 652136;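 active means inhibition above the mean of all tested compounds plus 3 SD, cut at about 3% in these data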;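 further: 0% = DAX-1 transfected cells with DMSO and 100% = cells without DAX-1 with DMSO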
LXR ag – activates human LXR-beta, counter-screen for hcDAF-12 agonists. AID 743027. 3,400 tested, under 10 active. HEK293 Gal4-LXR tk-luc reporter, luminescence, 24 h; normalized: DMSO 0%, positive control 100%. shares compounds with hcDAF-12 act. activation, % at 6.8 µM;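 active means mean percent activation of the reporter above a cutoff set as the average over tested compounds plus their standard deviation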
hcDAF12 conf – confirmation of H. contortus DAF-12 agonists. AID 743032. shares compounds with hcDAF-12 act. hit rate 61% among 3,400. activation, % at 6.8 µM. HEK293 hcDAF-12 lit1-tk-luc reporter, luminescence; % of Δ7-dafachronic acid response;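 active means mean activation across triplicate tests above the threshold derived from the earlier primary screen, cut at about 5.5% in these data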;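 further: 0% = DMSO only wells and 100% = 3 µM Δ7-dafachronic acid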
hgDAF12 ag – hgDAF-12 agonism, confirmation assay; shares compounds with hgDAF-12 ag; HEK293 GAL4-hgDAF12 luciferase reporter, agonist mode; percent of butyrate response; activation, % at 6.8 µM; hit rate 80% among 3,300; AID 743050;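 active means mean activation over triplicate wells above the hit cutoff derived from the earlier primary screen, cut at about 11% in these data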;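 further: 0% = DMSO low control and 100% = 2 mM sodium butyrate high control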
LXR ag 2 – LXR-beta agonism as DAF-12 counter-screen; shares compounds with hgDAF-12 ag; HEK293 Gal4-LXR luciferase reporter, 24 h; activation, % at 6.8 µM; 3,300 tested, under 10 active; AID 743051;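 active means mean activation of the triplicate above a set limit carried over from the primary screen, none filed active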
Numbers without * were called inactive; ? = inconclusive; . = no result given.

SMILES	esBAF inh	ssDAF-12 act	hgDAF-12 ag	DAX1 inh	hcDAF-12 act	Wnt bcat act	DAX1 inh confirm	SF1 AF2mut Luc	hgDAF12 ag	LXR ag 2	others
COc1cccc(C(=O)Nc2nnc(-c3ccccc3)s2)c1OC	36	0	19*	5.5*	7.0*	45*	7.6*	4.0*	14*	1	LXR ag=1;hcDAF12 conf=4
C#CCNC(=O)c1csc([C@@H]2O[C@H](CO)[C@@H](O)[C@H]2O)n1	-9	-1	0	0	0	0	.	.	.	.
O=C(C[C@H]1C=C[C@@H](NC(=O)Nc2ccccc2F)[C@H](CO)O1)NCc1ccc(F)cc1	-4	.	.	.	.	.	.	.	.	.
CN(C)CCCNC(=O)C[C@@H]1CC[C@@H]2[C@@H](COc3ccc(NC(=O)c4ccccc4F)cc3C(=O)N2C)O1	6	.	.	.	.	.	.	.	.	.
CCC(=O)Oc1ccc(C(=O)Nc2ccc3c(c2)OCO3)cc1	.	1.7*	22*	5.5*	3	20	13*	7.8*	15*	1
Cc1cc(C)c2sc(NC(=O)C3=COCCO3)nc2c1	24	0	21*	14*	10*	24	9.5*	4.3*	17*	1	LXR ag=1;hcDAF12 conf=5
CC(=O)NC12CC3CC(C1)CC(C(=O)OCC(=O)c1cc(C)n(C)c1C)(C3)C2	9	0	16*	9.8*	6.7*	-3	11*	7.1*	14*	1	LXR ag=1;hcDAF12 conf=6.2*
Cc1ccc2nc(N(CCN3CCOCC3)C(=O)CCS(=O)(=O)c3ccccc3)sc2c1	32	0	14*	5.1*	0	26	6.8*	4.8*	11*	0
c1coc(-c2cc3nc(NC4CCCCC4)ccn3n2)c1	40	1.2*	22*	10*	10*	5	15*	10*	19*	1	LXR ag=2;hcDAF12 conf=12*
Cc1nc(Nc2ccccc2)sc1-c1ccccc1	.	1.1*	21*	6.7*	9.8*	44*	21*	9.8*	21*	1	LXR ag=2;hcDAF12 conf=8.3*
COc1cccc(NC(=O)C(=S)NC2CCCCC2)c1	-4	0	23*	9.2*	7.2*	11	12*	7.9*	18*	1	LXR ag=2;hcDAF12 conf=7.2*
NC(=O)c1ccccc1NS(=O)(=O)c1cccs1	-11	-1	2	0	2	-1	.	.	.	.
C[C@@H]1CN([C@@H](C)CO)C(=O)c2cc(NC(=O)Nc3cccc4ccccc34)ccc2O[C@@H](C)CCCCO[C@H]1CN(C)S(=O)(=O)c1cccs1	-5	.	.	.	.	.	.	.	.	.
C[C@@H]1CCCCO[C@@H](CN(C)Cc2ccc3c(c2)OCO3)[C@H](C)CN([C@@H](C)CO)C(=O)c2cc(NC(=O)Nc3cccc4ccccc34)ccc2O1	-4	.	.	.	.	.	.	.	.	.
COc1ccccc1NC(=O)N1C[C@@H]2[C@H](c3ccccc31)[C@@H](CO)N2C(=O)C1CC1	-3	.	.	.	.	.	.	.	.	.
CCOc1ccccc1N1C(=O)CC(Sc2ccccc2N)C1=O (stereo unspecified)	0	-1	0	0	0	-1	.	.	.	.
CCOC(=O)c1sc2nc3c(cc2c1N)COC(C)(CC)C3 (stereo unspecified)	10	0	14*	4.8*	9.3*	58*	14*	6.0*	18*	1	LXR ag=2;hcDAF12 conf=6.1*
